Laboratory results taken from PubChem BioAssay (Tox21).
Records with an inconclusive call do not appear. Activity calls are given as the source filed them. Unless noted, calls follow the shape of the dose curve; as a rule, active = well fitted curve in the direction sought with a large enough effect in the repeat runs; inconclusive = weak or mixed curves; inactive = no such curve, though single readings can be large; an effect the other way counts as inactive or inconclusive.

How the values were obtained:
[1] = molecular target: Retinoic acid receptor RXR-alpha (Homo sapiens) (UniProt P19793); assay: qHTS assay to identify small molecule agonists of the RXR signaling pathway (AID 1159527; calls by dose curve; also: nearly all actives have a fitted effect of over 35% in size)
Chain of Retinoic acid receptor RXR-alpha (Homo sapiens) (P19793 whole entry, looked up): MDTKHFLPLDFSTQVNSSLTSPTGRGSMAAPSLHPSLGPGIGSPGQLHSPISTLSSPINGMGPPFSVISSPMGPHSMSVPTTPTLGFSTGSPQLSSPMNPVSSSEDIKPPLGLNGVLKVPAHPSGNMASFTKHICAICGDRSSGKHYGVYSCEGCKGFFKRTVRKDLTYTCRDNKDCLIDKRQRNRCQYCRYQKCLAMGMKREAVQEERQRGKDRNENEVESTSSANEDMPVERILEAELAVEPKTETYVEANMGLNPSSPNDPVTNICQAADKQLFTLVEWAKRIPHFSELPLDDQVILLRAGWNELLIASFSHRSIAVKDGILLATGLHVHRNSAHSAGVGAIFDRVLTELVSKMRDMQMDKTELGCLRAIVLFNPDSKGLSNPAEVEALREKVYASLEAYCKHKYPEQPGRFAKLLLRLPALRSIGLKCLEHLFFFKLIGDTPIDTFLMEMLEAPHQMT
In short: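 Reporter activation is measured as beta-lactamase activity via FRET substrate cleavage (emission 460/530 nm) in HEK 293T cells expressing an RXR-alpha-driven bla construct, following 16 hr compound exposure at 37 C.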

[2] = qHTS assay to identify small molecule agonists of the RXR signaling pathway - cell viability counter screen (AID 1159529); also: nearly all actives have a fitted effect of over 50% in size
In short: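 Tox21 10K compounds were tested for cytotoxicity against GeneBLAzer RXR-alpha HEK 293T cells grown in 2% charcoal-stripped FBS. Exposure lasted 16 hr at 37 C, 5% CO2; viability read by CellTiter-Glo luminescence.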

[3] = qHTS assay to identify small molecule antagonists of the retinoid acid receptor (RAR) signaling pathway - cell viability counter screen (AID 1159551); also: nearly all actives have a fitted effect of over 35% in size
In short: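 C3RL4 RARE-luciferase cells, 1,000/well, incubated overnight, then dosed with compound plus 1 uM retinol (final). After 6 hr at 37 C, viability read by CellTiter-Glo ATP luminescence following 30 min at room temperature.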

[4] = qHTS assay to identify small molecule antagonists of the retinoic acid receptor (RAR) signaling pathway (AID 1159552; also: nearly all actives have a fitted effect of over 50% in size)
In short: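 Overnight-plated C3RL4 reporter cells get compound, then retinol to 1 uM final; plates sit 6 hr at 37 C, 5% CO2. A luciferase reagent is added and light output recorded after 30 min at room temperature.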

[5] = qHTS assay to identify small molecule agonists of the retinoic acid receptor (RAR) signaling pathway (AID 1159553); conditions: C3RL4 RARE luciferase reporter, agonist, 6 h; activation: at 73.3 µM (top of the series)
In short: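 C3RL4 RARE-luciferase cells were seeded at 1,000/well and grown overnight at 37 C, then exposed to compounds for 6 hr at 37 C, 5% CO2. Luciferase reagent was added and luminescence was read after 30 min at room temperature.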

[6] = qHTS assay to identify small molecule agonists of the constitutive androstane receptor (CAR) signaling pathway - cell viability counter screen (AID 1224836); also: nearly all actives have a fitted effect of over 45% in size
In short: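 Fluorescence from CellTiter-Fluor indicates live cells after 23 h exposure. The human hepatoma line expresses hCAR and a CYP2B6-2.2kb reporter. Incubation medium contains 0.75 uM PK11195 (final).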

[7] = qHTS assay to identify small molecule antagonists of the constitutive androstane receptor (CAR) signaling pathway - cell viability counter screen (AID 1224837); also: nearly all actives have a fitted effect of over 45% in size
In short: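 HepG2 cells stably carrying hCAR and CYP2B6-2.2kb reporter, stimulated with 50 nM CITCO and compounds at 15 concentrations for 23 h at 37 C. Viability measured by CellTiter-Fluor fluorescence.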

[8] = molecular target: Nuclear receptor subfamily 1 group I member 3 (Homo sapiens) (UniProt Q14994); assay: qHTS assay to identify small molecule agonists of the constitutive androstane receptor (CAR) signaling pathway (AID 1224839); also: nearly all actives have a fitted effect of over 15% in size
Chain of Nuclear receptor subfamily 1 group I member 3 (Homo sapiens) (Q14994 whole entry, looked up): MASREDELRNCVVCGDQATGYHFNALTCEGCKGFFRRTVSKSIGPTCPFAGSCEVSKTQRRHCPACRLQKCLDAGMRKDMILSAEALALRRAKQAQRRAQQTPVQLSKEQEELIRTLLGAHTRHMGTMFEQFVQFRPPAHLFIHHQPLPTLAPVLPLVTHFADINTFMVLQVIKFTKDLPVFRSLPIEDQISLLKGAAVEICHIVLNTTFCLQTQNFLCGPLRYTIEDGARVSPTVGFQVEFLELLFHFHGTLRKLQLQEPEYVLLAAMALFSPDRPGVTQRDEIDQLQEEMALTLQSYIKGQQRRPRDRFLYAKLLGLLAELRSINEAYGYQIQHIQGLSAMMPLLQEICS
In short: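 Stable hCAR/CYP2B6-2.2kb HepG2 line in DMEM with 10% FBS; compounds (15 concentrations) and 0.75 uM PK11195 final, 24 h at 37 C/5% CO2, then ONE-Glo luminescence after 30 min.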

[9] = qHTS assay to identify small molecule antagonists of the estrogen related receptor signaling pathway with the pleiotropic PPARgamma coactivator (PGC) from Tox21 10K library - cell viability counter screen (AID 1224840; active = well fitted cell-killing curve with a large enough effect in the repeat runs, not every such curve was filed as active; also: nearly all actives have a fitted effect of over 40% in size)
In short: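 PGC/ERR cells (2,000/well) plated 6 h, then compound-treated for 17.5 h at 37 C. Viability measured by CellTiter-Fluor fluorescence after 30 min at 37 C, multiplexed with the pathway assay.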

[10] = qHTS assay to identify small molecule antagonists of the estrogen related receptor signaling pathway with the pleiotropic PPARgamma coactivator (PGC) from Tox21 10K library (AID 1224841; call rule not given here; also: actives are mostly falling curves and most rising ones were filed inactive; nearly all actives have a fitted effect of over 50% in size)
In short: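 PGC/ERR cell line, 2,000 cells/well, pre-incubated 6 hours at 37 C, then exposed to compounds for 18 hours at 37 C; luciferase read with One-Glo luminescence after 30 min at room temperature.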

[11] = qHTS assay to identify small molecule agonists of the estrogen related receptor signaling pathway with the pleiotropic PPARgamma coactivator (PGC) from Tox21 10K library (AID 1224842); also: nearly all actives have a fitted effect of over 15% in size
In short: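 PGC/ERR reporter cells (NTP line) were seeded 2,000 per well, rested 6 h at 37 C/5% CO2, then pin-dosed with compounds in DMSO for 18 h at 37 C; luciferase read by One-Glo luminescence after 30 min at room temperature.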

[12] = qHTS assay to identify small molecule agonists of the hypoxia (HIF-1) signaling pathway - cell viability counter screen (AID 1224844; calls by dose curve; also: nearly all actives have a fitted effect of over 50% in size)
In short: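 HRE-bla ME-180 cells, 2,000/well in 0.5% dialyzed FBS medium, treated 17 h at 37C with compounds. Viability read in the same wells as the bla reporter, by CellTiter-Glo luminescence after 30 min at room temperature.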

[13] = qHTS assay to identify small molecule agonists of H2AX (AID 1224845; active = well fitted activation curve with a large enough effect in the signal ratio in the repeat runs, not every such curve was filed as active; the % refers to the signal ratio)
In short: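 Wild-type CHO-K1 cells plated overnight, then exposed 3 hr at 37C to compounds at 15 concentrations (0.76% DMSO). Lysed, then HTRF anti-pH2AX(S139)-cryptate/anti-H2AX-d2 detection after 24 hr at room temperature; emissions 665 and 620 nm.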

[14] = qHTS assay to identify small molecule agonists of the hypoxia (HIF-1) signaling pathway (AID 1224846; active = well fitted activation curve with a large enough effect in the signal ratio in the repeat runs, not every such curve was filed as active; the % refers to the signal ratio)
In short: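 HRE-bla ME-180 beta-lactamase reporter cells in medium with 0.5% dialyzed FBS, pre-incubated 5 h then exposed to compounds 17 h at 37C, 5% CO2; reporter induction read with CCF4-AM FRET substrate.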

[15] = qHTS assay to identify small molecule agonists of H2AX - cell viability counter screen (AID 1224847; calls by dose curve; also: top concentration of the series differs between compounds; nearly all actives have a fitted effect of over 30% in size)
In short: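 Viability of CHO-K1 (wild type) cells after 3 hr compound exposure was measured by CellTiter-Glo luminescence.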

[16] = qHTS assay to identify small molecule antagonists of the estrogen related receptor (ERR) signaling pathway from Tox21 library (AID 1224848); also: nearly all actives have a fitted effect of over 50% in size
In short: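 Cells: ERR line, 2,000/well; 6 h preincubation 37 C/5% CO2. Cpd in DMSO via pin tool; 18 h, 37 C. ONE-Glo, 30 min RT, luminescence.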

[17] = molecular target: Luciferin 4-monooxygenase (Photinus pyralis) (UniProt P08659); assay: qHTS assay to identify small molecule inhibitors of firefly luciferase (AID 1224835); also: nearly all actives have a fitted effect of over 25% in size; also: potency is read from the fitted curve at half-maximal effect
Chain of Luciferin 4-monooxygenase (Photinus pyralis) (P08659 whole entry, looked up): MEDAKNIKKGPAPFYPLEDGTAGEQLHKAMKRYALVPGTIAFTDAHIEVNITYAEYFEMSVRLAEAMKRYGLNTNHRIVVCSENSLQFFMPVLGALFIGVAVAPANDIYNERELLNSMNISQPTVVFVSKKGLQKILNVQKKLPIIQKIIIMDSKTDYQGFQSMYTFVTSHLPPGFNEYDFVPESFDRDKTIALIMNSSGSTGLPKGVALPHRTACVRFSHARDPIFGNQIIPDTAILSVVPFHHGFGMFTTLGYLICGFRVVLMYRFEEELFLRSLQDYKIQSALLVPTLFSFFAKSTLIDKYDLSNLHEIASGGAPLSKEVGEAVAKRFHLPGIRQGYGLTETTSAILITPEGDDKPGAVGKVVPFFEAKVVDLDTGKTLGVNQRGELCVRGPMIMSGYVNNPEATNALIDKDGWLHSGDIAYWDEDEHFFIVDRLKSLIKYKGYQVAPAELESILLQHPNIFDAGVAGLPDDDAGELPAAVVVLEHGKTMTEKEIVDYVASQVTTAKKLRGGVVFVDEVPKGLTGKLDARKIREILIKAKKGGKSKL
In short: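 Quantitative HTS format; KM concentrations of both substrates. Purified P. pyralis FLuc activity quantified from luminescence images.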

[18] = molecular target: Thyrotropin receptor (Homo sapiens) (UniProt P16473); assay: qHTS assay to identify small molecule agonists of the thyroid stimulating hormone receptor (TSHR) signaling pathway (AID 1224843; calls by dose curve; also: nearly all actives have a fitted effect of over 45% in size)
Chain of Thyrotropin receptor (Homo sapiens) (P16473 whole entry, looked up): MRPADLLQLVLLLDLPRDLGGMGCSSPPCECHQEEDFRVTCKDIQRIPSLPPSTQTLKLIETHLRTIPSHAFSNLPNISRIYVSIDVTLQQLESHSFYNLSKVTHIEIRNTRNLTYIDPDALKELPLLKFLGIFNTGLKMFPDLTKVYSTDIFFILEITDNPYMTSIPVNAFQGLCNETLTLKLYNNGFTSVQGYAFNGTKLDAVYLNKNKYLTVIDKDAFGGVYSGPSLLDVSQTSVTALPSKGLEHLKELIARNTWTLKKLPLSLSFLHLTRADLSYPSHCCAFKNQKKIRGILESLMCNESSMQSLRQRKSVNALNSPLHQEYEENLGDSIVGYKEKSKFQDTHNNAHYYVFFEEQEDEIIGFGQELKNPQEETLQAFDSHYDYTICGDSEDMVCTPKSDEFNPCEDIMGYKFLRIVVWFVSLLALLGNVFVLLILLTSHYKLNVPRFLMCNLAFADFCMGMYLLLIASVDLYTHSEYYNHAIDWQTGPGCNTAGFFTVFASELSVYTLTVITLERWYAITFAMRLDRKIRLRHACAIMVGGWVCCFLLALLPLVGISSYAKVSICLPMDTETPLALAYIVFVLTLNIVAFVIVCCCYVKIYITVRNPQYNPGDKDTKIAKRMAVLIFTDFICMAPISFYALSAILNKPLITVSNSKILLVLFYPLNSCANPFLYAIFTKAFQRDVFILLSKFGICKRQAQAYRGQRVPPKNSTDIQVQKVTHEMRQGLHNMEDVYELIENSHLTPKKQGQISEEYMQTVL
In short: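 TSHR-expressing HEK293 cells (800 per well) were exposed to compounds for 30 min at room temperature. cAMP was then detected by HTRF competition with cAMP-d2 and anti-cAMP cryptate, read after 1 h at room temperature. Fifteen concentrations, triplicate.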

[19] = qHTS assay to identify small molecule antagonists of the estrogen related receptor (ERR) signaling pathway from Tox21 library - cell viability counter screen (AID 1224834); also: nearly all actives have a fitted effect of over 30% in size
In short: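 ERR reporter cells, 2,000 per well, rested 6 h, then exposed to compound in DMSO for 17.5 hours at 37 C. Viability read as fluorescence after 30 min with CellTiter-Fluor.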

[20] = molecular target: Nuclear receptor subfamily 1 group I member 3 (Homo sapiens) (UniProt Q14994); assay: qHTS assay to identify small molecule antagonists of the constitutive androstane receptor (CAR) signaling pathway (AID 1224838); also: nearly all actives have a fitted effect of over 40% in size
In short: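 HepG2 cells stably carrying hCAR and a CYP2B6-2.2kb luciferase reporter, seeded 4 hrs before compound (15 concentrations). Stimulated with 50 nM CITCO for 24 hr at 37 C. ONE-Glo luminescence read after 30 min at room temperature.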

Measured: Potency

F[Si-2](F)(F)(F)(F)F
not listed: [17] | [18] | [19] | [20]
inactive: all other assays above

CCCCCC1Nc2cc(C(F)(F)F)c(S(N)(=O)=O)cc2S(=O)(=O)N1 (stereo unspecified)
not listed: [8] | [10] | [11] | [16] | [19] | [20]
inactive: all other assays above

C=C(C)C(=O)OCCCCCCOC(=O)C(=C)C
not listed: [6] | [8] | [15] | [17] | [18] | [20]
inactive: all other assays above

CC(C)C(=O)c1ccccc1
not listed: [8] | [12] | [17] | [19] | [20]
inactive: all other assays above

CN(C)CCCNCCC#N
not listed: [10] | [11] | [12] | [16] | [17] | [18] | [19]
inactive: all other assays above

CC1=NN(c2ccc(S(=O)(=O)O)cc2)C(=O)C1N=Nc1ccccc1 (stereo unspecified)
active: [17] 71 µM
inactive: [1] | [2] | [3] | [4] | [5] | [20] | [8] | [12] | [14] | [15]

CN[C@@H]1[C@@H](O)[C@@H](O[C@@H]2[C@H](O)[C@H](O[C@H]3OC(CN)=CC[C@H]3N)[C@@H](N)C[C@H]2N)OCC1(C)O (stereo partly specified)
not listed: [6] | [7] | [8] | [14] | [19] | [20]
inactive: all other assays above

CCCCOC(=O)C(=O)OCCCC
not listed: [6] | [17] | [18]
inactive: all other assays above

CN(C1CCCCC1)S(=O)(=O)c1ccccc1N
not listed: [8] | [10] | [19]
inactive: all other assays above
